Measured values: ChEMBL document CHEMBL3988442, “University of Dundee, Small-Polar-MMV Screening Library” (2021)
About 960 (1.5%) of roughly 66,000 compounds showed an effect of 50% or more. Many of the other results were omitted from the sample, so strong results are more common in it than they were.

System: Trypanosoma brucei
Assay: Trypanosoma brucei 72 hour study
Format: functional, organism-based
Design: scale not given: in the data most compounds retested in dose-response had high values

Cl.OC1(Cn2ccc3ncccc32)CCN(Cc2ccccc2F)CC1
Percent Effect (30.3 µM, […]): 12.85%

Cc1cccc(CN2C[C@@H]3CN(C(=O)c4ccco4)C[C@@H]3C2=O)n1.O=C(O)C(F)(F)F
Percent Effect (30.3 µM, […]): -11.66%

Cc1nc(C2(O)CCCNCC2)sc1CCOc1ccccc1Cl.Cl (configuration not stated)
Percent Effect (30.3 µM, […]): 102.3%

CCCC(=O)N(CCCN1CCOCC1)c1nc2c(F)cccc2s1.Cl
Percent Effect (30.3 µM, […]): 24.42%

CCCNC(=O)C1CCN(CC(O)c2ccc(C(F)(F)F)cc2)CC1 (configuration not stated)
Percent Effect (30.3 µM, […]): 11.33%

COc1cccc(-c2cnc(C3CCNCC3)cn2)c1
Percent Effect (30.3 µM, […]): -29.22%

Cc1cc2c(=O)n3c(nc2s1)CCN(Cc1[nH]cnc1C)CC3.Cl
Percent Effect (30.3 µM, […]): -2.938%

O=C(O)C(F)(F)F.O=C(c1cscn1)N1CC[C@@H]2[C@@H]1CCN2CC1CCOC1 (some centres not stated)
Percent Effect (30.3 µM, […]): -46.23%

O=C(O)C(F)(F)F.O=C([C@H]1C[C@@H]2CCN(c3cccc(F)c3)C[C@H]2O1)N1CCCCO1
Percent Effect (30.3 µM, […]): -0.6141%

CC(C)Nc1oc(-c2ccc(S(=O)(=O)N(C)C)o2)nc1C#N
Percent Effect (30 µM, 30.03 µM): -8.182%

Cc1cc(NC(=O)c2ccc(CN3CC[C@H](O)C3)cc2)ccc1F
Percent Effect (30.3 µM, […]): 41.32%

COc1ccc(NC(=O)c2cnc(N(C)C3CCCCC3)nc2N)cc1
Percent Effect (30.3 µM, […]): 61%

Cc1nc(N(C)C2CCCCC2)ncc1C(C)NC(=O)c1cccnc1 (configuration not stated)
Percent Effect (30.3 µM, […]): -134.2%

Cl.Fc1ccccc1Cn1c(C2CCNCC2)cc2cccnc21
Percent Effect (30.3 µM, […]): 37.09%

CCNc1nc(-c2cccnc2)c(-c2ccnc(NS(C)(=O)=O)n2)s1
Percent Effect (30.3 µM, […]): 1.048%

COc1cccc(CN2CCCC2c2c(C)nn(C)c2C)c1 (configuration not stated)
Percent Effect (30 µM, 30.03 µM): -36.92%

COCCCNC(=O)NCc1cccn1Cc1ccccc1C
Percent Effect (30 µM, 30.03 µM): -24.61%

Nc1ncc(-c2ccc(Cl)cc2)c(C2CCCNC2)n1 (configuration not stated)
Percent Effect (30.3 µM, […]): 28.09%

CN1CCC(c2n[nH]cc2-c2ccnc(N)c2)C1 (configuration not stated)
Percent Effect (30.3 µM, […]): -5.978%

Fc1cccc(N2CCCC3(CN(Cc4nccs4)CCO3)C2)c1.O=C(O)C(F)(F)F.O=C(O)C(F)(F)F (configuration not stated)
Percent Effect (30.3 µM, […]): 9.59%

COCCN1CCC(CNC(=O)Nc2ccc(SC(F)(F)F)cc2)C1 (configuration not stated)
Percent Effect (30.3 µM, […]): 90.18%

Cc1nc(Cc2ccc(F)cc2)cc(C2COCCN2)n1.Cl (configuration not stated)
Percent Effect (30.3 µM, […]): 101%

COCc1cccc(C(=O)N2C[C@H]3CC[C@@H]2CN(Cc2cscn2)C3)n1
Percent Effect (30 µM, 30.03 µM): -49.27%

Cc1cc(C2CCCN(CCNS(=O)(=O)c3ccccc3)C2)n[nH]1 (configuration not stated)
Percent Effect (30.3 µM, […]): 50.6% | Percent Effect (10 mM, 10 mM as filed; unlikely as a test dose): -10.85%

O=C(O)c1cccc(CN2CCCC(c3ccn[nH]3)C2)c1 (configuration not stated)
Percent Effect (30.3 µM, […]): -0.7278%

Cc1cc(C2CCCN(CC(=O)N3CCCc4ccccc43)C2)n[nH]1 (configuration not stated)
Percent Effect (30 µM, 30.03 µM): 1.182%

Cc1cc(C2CCCN(CC(=O)Nc3nc4c(s3)CCC4)C2)n[nH]1 (configuration not stated)
Percent Effect (30.3 µM, […]): 99.45%

O=C(CN1CCCC(c2ccn[nH]2)C1)Nc1nncs1 (configuration not stated)
Percent Effect (30.3 µM, […]): 7.116%

O=C(CN1CCCC(c2ccn[nH]2)C1)Nc1nc2c(s1)CCC2 (configuration not stated)
Percent Effect (30.3 µM, […]): 99.68%

Cc1cc(C2CCCN(CC(=O)N3CCc4ccccc43)C2)n[nH]1 (configuration not stated)
Percent Effect (30 µM, 30.03 µM): -0.2301%

Cc1cc(C2CCCN(CCCS(=O)(=O)c3ccccc3)C2)n[nH]1 (configuration not stated)
Percent Effect (30 µM, 30.03 µM): -28.48%

Cc1nnc(NC(=O)CN2CCCC(c3ccn[nH]3)C2)s1 (configuration not stated)
Percent Effect (30.3 µM, […]): -16.15%

Cc1cc(C2CCCN(CCS(=O)(=O)c3ccccc3)C2)n[nH]1 (configuration not stated)
Percent Effect (30.3 µM, […]): -11.09% | Percent Effect (10 mM, 10 mM as filed; unlikely as a test dose): -44.58%

O=C(CN1CCCC(c2ccn[nH]2)C1)Nc1nc2c(s1)CCCC2 (configuration not stated)
Percent Effect (30.3 µM, […]): 99.87%

O=C(CN1CCCC(c2ccn[nH]2)C1)N1CCCc2ccccc21 (configuration not stated)
Percent Effect (30 µM, 30.03 µM): -60.51%

CC(C)N1CCC2(CCNCC2)C1=O.Cl
Percent Effect (30.3 µM, […]): -13.71%

Cc1cccc(CN2C(=O)CCC23CCN(c2ncc(F)cn2)CC3)n1.O=C(O)C(F)(F)F
Percent Effect (30.3 µM, […]): 6.517%

O=C(Nc1cnccn1)[C@H]1CO[C@H]2CCN(c3ncc(F)cn3)C[C@H]2C1.O=C(O)C(F)(F)F
Percent Effect (30.3 µM, […]): -3.537%

Cc1cccc(CN2C(=O)CCC23CCN(c2ccccn2)CC3)n1.O=C(O)C(F)(F)F.O=C(O)C(F)(F)F
Percent Effect (30.3 µM, […]): -36.28%

COc1ccccc1C(=O)NCCC(=O)Nc1c(C)nn(C)c1C
Percent Effect (30 µM, 30.03 µM): -36.41%

CCC(C)C(=O)Nc1ccc2oc(=O)n(CCN(C)C)c2c1 (configuration not stated)
Percent Effect (30 µM, 30.03 µM): -15.08%

Cc1cn2c(n1)C(CNCC1=Cc3ccccc3OC1)CCC2 (configuration not stated)
Percent Effect (30.3 µM, […]): 49.61%

Cc1cn2c(n1)C(CNCC1=Cc3cc(Cl)ccc3OC1)CCC2 (configuration not stated)
Percent Effect (30.3 µM, […]): 99.66%

Cc1cn2c(n1)C(CNCc1ccc(C)s1)CCC2 (configuration not stated)
Percent Effect (30.3 µM, […]): -3.779%

O=C(Cc1cccc(F)c1)N1CCc2ncnc(NC3CCC3)c2CC1
Percent Effect (30.3 µM, […]): -72.72%

CN(C)C(=O)N1CCC2(CC1)CCN(c1ncccn1)C2.O=C(O)C(F)(F)F
Percent Effect (30.3 µM, […]): -41.17%

Cc1ccsc1-c1nnc(C2CCN(Cc3ccc(F)cc3)CC2)o1
Percent Effect (30.3 µM, […]): 56.66%

Cc1ncsc1-c1nnc(C2CCN(Cc3ccc(F)cc3)CC2)o1
Percent Effect (30.3 µM, […]): -21.24%

Cc1ncsc1-c1nnc(C2CCN(Cc3ccc(Cl)cc3)CC2)o1
Percent Effect (30.3 µM, […]): 0.5336%

CN(C)C(=O)COCc1cncc2c1CCN(C1CCOCC1)C2.O=C(O)C(F)(F)F.O=C(O)C(F)(F)F
Percent Effect (30.3 µM, […]): -55.36%
